Experimental data from PubChem BioAssay (NCATS).
Inconclusive results are not listed. Activity calls are given as the source filed them. The call rests on the fitted dose curve; in most records, active means well fitted curve in the direction sought with a large enough effect; inconclusive means small, poorly fitted or top-dose-only effect, or another doubt; inactive means no such curve, though single readings can be large; an effect the other way counts as inactive or inconclusive.

How the values were obtained:
[1] = target: Calcium and integrin-binding protein 1 (Homo sapiens) (UniProt Q99828); test: Primary qHTS for Identification of Calcium Integrin Binding Protein 1 (CIB1) Competitor (AID 1508620);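 further: GST tagged CIB1 binding a fluorescein labelled alphaIIb integrin peptide tracer; top concentration of the series differs between compounds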
How it was run: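 Fluorescence polarization competition: GST-tagged CIB1 (1 uM final) preincubated with compound 15 min at room temperature, then FITC-labelled alphaIIb peptide (100 nM final) added. After 15 min at room temperature, polarization read at Ex 480/Em 540.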

[2] = Primary qHTS for inhibitors of nuclear receptor binding SET domain protein 2 (NSD2) in an isogenic RCH-ACV NSD2 p.E1099K mutant (9B) (AID 1645876); further: nearly all actives have a fitted effect of over 70% in size
[3] = Primary qHTS for inhibitors of nuclear receptor binding SET domain protein 2 (NSD2) in an RCH-ACV wild type WT cells (2C) (AID 1645877); further: nearly all actives have a fitted effect of over 70% in size
On the % scale 0 is the no-effect control and ±100 the full control effect.

Calcium and integrin-binding protein 1 (Homo sapiens), sequence (Q99828 whole entry, looked up): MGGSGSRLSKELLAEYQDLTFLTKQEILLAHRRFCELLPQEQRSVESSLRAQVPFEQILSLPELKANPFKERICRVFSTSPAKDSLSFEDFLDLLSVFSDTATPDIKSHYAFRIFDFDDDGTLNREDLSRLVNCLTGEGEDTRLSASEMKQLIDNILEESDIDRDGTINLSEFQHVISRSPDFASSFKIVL

CC(O)CCc1ccc(O[C@@H]2O[C@H](CO)[C@@H](O)[C@H](O)[C@H]2O)cc1 (some centres undefined)
inactive: Potency [1] | Potency [2] | Potency [3]

CC(=O)/C=C/C1(O)C(C)(C)CC(O)CC1(C)O (centres undefined)
inactive: Potency [1] | Potency [2] | Potency [3]

C/C=C1/[C@H](O[C@@H]2O[C@H](CO)[C@@H](O)[C@H](O)[C@H]2O)OC=C(C(=O)OC)[C@H]1CC(=O)OCCc1ccc(OC(=O)C[C@@H]2C(C(=O)OC)=CO[C@@H](O[C@@H]3O[C@H](CO)[C@@H](O)[C@H](O)[C@H]3O)/C2=C/C)cc1
inactive: Potency [1] | activity change, negative = viability loss [2] -12% [at 9.23 µM] | activity change, negative = cell killing [3] -15% [at 9.23 µM]

C=C1CCC2C(C)(C(=O)O)CCCC2(C)C1CC/C(C)=C\CO (centres undefined)
inactive: Potency [1] | Potency [2] | Potency [3]

C=C1CC23CC1CCC2C12OC(=O)C(C)(C(O)CC1O)C2C3C(=O)O (centres undefined)
inactive: Potency [1] | Potency [2] | Potency [3]

CC1(CO)CCCC2(C)C1C(OC(=O)c1ccccc1)CC1C(=O)OCC12O (centres undefined)
inactive: Potency [1] | Potency [2] | Potency [3]

CC1(O)CC(O)C2C(C(=O)O)=COC(OC3OC(CO)C(O)C(O)C3OC(=O)/C=C/c3ccc(O)cc3)C21 (centres undefined)
inactive: Potency [1] | Potency [2] | Potency [3]

C/C=C(/C)C(=O)O[C@H]1C[C@]2(C)O[C@@H]2[C@@H](OC(C)=O)[C@@]2(C)CC[C@@](O)(C(C)C)[C@H]12
inactive: Potency [1] | Potency [2] | Potency [3]

CC(C)CC(c1c(O)c(C=O)c(O)c(C=O)c1O)C1CCC(C)(O)C2CC(C(C)(C)O)CCC12C (centres undefined)
inactive: Potency [1] | Potency [2] | Potency [3]

CCCCCOC(=O)Nc1nc(=O)n(C2O[C@H](C)[C@@H](O)[C@H]2O)cc1F (some centres undefined)
inactive: Potency [1] | Potency [2] | Potency [3]

O=C(O)c1ccnc2cc(C(OCC3CCC(F)(F)CC3)c3ccccc3Cl)[nH]c12 (centres undefined)
inactive: Potency [1] | Potency [2] | Potency [3]

COc1cc(/C=C/CO[C@@H]2O[C@H](CO)[C@@H](O)[C@H](O)[C@H]2O)cc(OC)c1O[C@@H]1O[C@H](CO)[C@@H](O)[C@H](O)[C@H]1O
inactive: Potency [1] | Potency [2] | Potency [3]

CC1=C2CC(C)(C)CC2C(O)C2=C(C1)C(=O)OC2O (centres undefined)
inactive: Potency [1] | Potency [2] | Potency [3]

C=C(C)[C@@H]1CC[C@]2(C)CC[C@]3(C)C(CCC4[C@@]5(C)CC[C@H](O)C(C)(C)C5CC[C@]43C)C12 (some centres undefined)
inactive: Potency [1] | Potency [2] | Potency [3]

CC1=C2C[C@@]3(C)[C@@H](CCC[C@@H]3C)C[C@@]2(O)OC1=O
inactive: Potency [1] | Potency [2] | Potency [3]

COc1cc(-c2ccc(O)cc2)c(OC)c(O)c1C1=CC(=O)OC1CC(=O)O (centres undefined)
inactive: Potency [1] | Potency [2] | Potency [3]

COc1cc2c(cc1O)CC(O)(CO)C(CO)C2c1ccc(OC2OC(CO)C(O)C(O)C2O)c(OC)c1 (centres undefined)
inactive: Potency [1] | Potency [2] | Potency [3]

C[C@]12CCC[C@](C)(C(=O)O)C1CCC13CC(CO)C(CCC12)C3 (some centres undefined)
inactive: Potency [1] | Potency [2] | Potency [3]

C[C@@H]1C[C@@H](O)[C@@]23CO[C@]2(CO)C[C@@H](O)CC3[C@@]12CC(c1ccoc1)OC2=O (some centres undefined)
inactive: Potency [1] | Potency [2] | Potency [3]

C=C1C(OC(C)=O)CCC2(C)CC3(O)OC(=O)C(C)=C3CC12 (centres undefined)
inactive: Potency [1] | Potency [2] | Potency [3]

COc1ccnc2[nH]cc(C(=O)C(=O)N3CCN(C(=O)c4ccccc4)CC3C)c12 (centres undefined)
inactive: Potency [1] | Potency [2] | Potency [3]

COc1cc(C(CO)CO[C@@H]2O[C@H](CO)[C@@H](O)[C@H](O)[C@H]2O)ccc1O (some centres undefined)
inactive: Potency [1] | Potency [2] | Potency [3]

CCN(CCN(C)C)C(=O)CNCc1cc(C(N)=O)ccn1
inactive: Potency [1] | Potency [2] | Potency [3]

O=C(O)C[C@H]1CCC(=O)[C@@H]1C/C=C\CCO
inactive: Potency [1] | Potency [2] | Potency [3]

OC[C@@]1(O)CO[C@H](OC[C@H]2O[C@@H](OC(CCCCc3ccc(O)cc3)CCc3ccc(O)cc3)[C@H](O)[C@@H](O)[C@@H]2O)[C@@H]1O (some centres undefined)
inactive: Potency [1] | Potency [2] | Potency [3]

COc1cc(O)cc(O[C@@H]2O[C@H](CO)[C@@H](O[C@@H]3OC[C@](O)(CO)[C@H]3O)[C@H](O)[C@H]2O)c1OC
inactive: Potency [1] | Potency [2] | Potency [3]

CCc1cc(CC[C@]2(C3CCCC3)CC(O)=C(Cc3nc4nc(C)cc(C)n4n3)C(=O)O2)cc(CC)n1
inactive: Potency [1] | Potency [2] | Potency [3]

CC1CC=C2C1CC1(O)C(=O)CC2(C)C1(C)CO (centres undefined)
inactive: Potency [1] | Potency [2] | Potency [3]
